Read-out in assay [1]: Interleukin-8 (IL8), CXCL8 (gene 3576)
Briefly: BSK_CASM3C_IL8: BioMAP Diversity Plus: CASM3C Assay for Interleukin-8 (IL8) Biomarker Activity (AID 2283042).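 Note: IL-8 protein level quantified by ELISA.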 Conditions: primary human coronary artery smooth muscle cells; actives raise or lower the signal.

Read-out in assay [2]: Human Leukocyte Antigen - DR isotype (HLADR), HLA-DRA (gene 3122)
Briefly: BSK_CASM3C_HLADR: BioMAP Diversity Plus: CASM3C Assay for Human Leukocyte Antigen - DR isotype (HLADR) Biomarker Activity (AID 2283043).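 Note: cell-surface HLA-DR protein level quantified by ELISA.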 Conditions: primary human coronary artery smooth muscle cells; actives raise or lower the signal.

Read-out in assay [3]: Macrophage colony-stimulating factor (MCSF), CSF1 (gene 1435)
Briefly: BSK_CASM3C_MCSF: BioMAP Diversity Plus: CASM3C Assay for Macrophage colony-stimulating factor (MCSF) Biomarker Activity (AID 2283044).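 Note: M-CSF protein amount quantified by ELISA after 24 h exposure.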 The conditions noted are these: primary human coronary artery smooth muscle cells; actives raise or lower the signal.

Read-out in assay [4]: Low-density lipoprotein receptor (LDLR), LDLR (gene 3949)
Briefly: BSK_CASM3C_LDLR: BioMAP Diversity Plus: CASM3C Assay for Low-density lipoprotein receptor (LDLR) Biomarker Activity (AID 2283045).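 Note: LDLR protein level on the cell surface quantified by ELISA.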 The conditions noted are these: primary human coronary artery smooth muscle cells; actives raise or lower the signal.

Read-out in assay [5]: Monocyte Chemoattractant Protein-1 (MCP1), CCL2 (gene 6347)
Briefly: BSK_CASM3C_MCP1: BioMAP Diversity Plus: CASM3C Assay for Monocyte Chemoattractant Protein-1 (MCP1) Biomarker Activity (AID 2283046).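 Note: MCP-1 level quantified by ELISA 24 h after dosing.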 Conditions: primary human coronary artery smooth muscle cells; actives raise or lower the signal.

The nature of assay [6]: BSK_CASM3C_Proliferation: Cell Proliferation Assessment in the BioMAP Diversity Plus: CASM3C Assay (AID 2283047).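 Note: sulforhodamine B total protein stain as relative cell number at 560 nm; sub-confluent cells exposed 48 h before staining; fitted both ways against DMSO so gain or loss of cell number.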 The conditions noted are these: primary human coronary artery smooth muscle cells.
Read-out in assay [7]: Monokine induced gamma interferon (MIG), CXCL9 (gene 4283)
Briefly: BSK_CASM3C_MIG: BioMAP Diversity Plus: CASM3C Assay for Monokine induced gamma interferon (MIG) Biomarker Activity (AID 2283048).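 Note: MIG protein level measured by ELISA.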 Conditions: primary human coronary artery smooth muscle cells; actives raise or lower the signal.

Read-out in assay [8]: serum amyloid A (SAA), SAA1 (gene 6288)
The assay is described as follows: BSK_CASM3C_SAA: BioMAP Diversity Plus: CASM3C Assay for serum amyloid A (SAA) Biomarker Activity (AID 2283049).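 Note: SAA protein level quantified by ELISA.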 Conditions: primary human coronary artery smooth muscle cells; actives raise or lower the signal.

Assay [9] in a line: BSK_CASM3C_SRB: Viability Assessment in the BioMAP Diversity Plus: CASM3C Assay (AID 2283050).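 Note: total protein by SRB staining as cytotoxicity measure in parallel cultures; cells exposed to compound for 24 h.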 Conditions: primary human coronary artery smooth muscle cells.
Read-out in assay [10]: Thrombomodulin, THBD (gene 7056)
Briefly: BSK_CASM3C_Thrombomodulin: BioMAP Diversity Plus: CASM3C Assay for Thrombomodulin Biomarker Activity (AID 2283051).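 Note: thrombomodulin protein level measured by ELISA 24 h after dosing.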 Conditions: primary human coronary artery smooth muscle cells; actives raise or lower the signal.

From PubChem BioAssay (EPA / NIEHS) come the findings set out here.

The source made the active and inactive calls. Rule for the calls: active = hit-call score of the fitted dose curve at least 0.9, where 1 is the maximum; inactive = score below 0.9.

Usually AC50 stands for the concentration giving half of the maximal activity seen.

In the case of `CNC(=O)Oc1cccc2ccccc12`, the result in assay [1], in assay [2], in assay [3], in [4], in assay [5] and in [7] was inactive. For the same molecule, the outcome in assay [8], in assay [9] and in assay [10] was inactive. Further, the AC50 in assay [6] is 26.2 µM (active).

As for `O=C(O)c1c(Cl)ccc2cc(Cl)cnc12`, the outcome in assay [1], in [2], in assay [3], in [4], in [5] and in [6] was inactive. The outcome in assay [7], in assay [8], in assay [9] and in assay [10] was inactive.

`CCOc1cc(C(C)(C)C)ccc1C1COC(c2c(F)cccc2F)=N1` (stereo not given): the outcome in assay [1], in [2], in assay [3], in assay [4], in [7] and in assay [8] was inactive. Besides, the AC50 in assay [5] is 32.5 µM (active); in assay [6], 33 µM (active); in assay [9] it was 25 µM (active); in [10], 22.8 µM (active).

Turning to `COC(=O)NC(=S)Nc1ccccc1NC(=S)NC(=O)OC`, the result in assay [1], in [2], in assay [3], in [4], in [5] and in [6] was inactive. The result in [7], in assay [8], in assay [9] and in [10] was inactive.

Regarding `N#Cc1c[nH]cc1-c1cccc2c1OC(F)(F)O2`, the outcome in assay [1], in [2], in assay [3], in assay [4], in assay [5] and in assay [7] was inactive. For the same molecule, the result in assay [8] and in assay [9] was inactive. In addition, the AC50 in assay [6] is 20 µM (active); in assay [10] it was 22.7 µM (active).

With `CC1(C)CON(Cc2ccccc2Cl)C1=O`, the outcome in assay [1], in assay [2], in assay [3], in assay [4], in assay [5] and in assay [6] was inactive. For the same molecule, the result in assay [7], in assay [8], in assay [9] and in assay [10] was inactive.

Regarding `CCSC(=O)N1CCCCCC1`, the result in assay [1], in assay [2], in [3], in assay [4], in assay [5] and in assay [6] was inactive. Moreover, the outcome in [7], in [8], in [9] and in [10] was inactive.

For `CSC(=O)c1c(C(F)F)nc(C(F)(F)F)c(C(=O)SC)c1CC(C)C`, the outcome in assay [1], in [2], in [3], in [4], in [5] and in [6] was inactive. Also, the outcome in assay [7], in [8] and in assay [9] was inactive. For the same molecule, the AC50 in assay [10] is 20 µM (active).

Turning to `CCOP(=S)(OCC)Oc1nc(Cl)n(C(C)C)n1`, the result in assay [1], in assay [2], in [3], in assay [4], in assay [5] and in assay [6] was inactive. Further, the outcome in assay [7], in assay [8], in assay [9] and in [10] was inactive.

With `CCOC(=O)C(C)OC(=O)c1cc(Oc2ccc(C(F)(F)F)cc2Cl)ccc1[N+](=O)[O-]` (stereo not given), the outcome in [1], in [2], in assay [4], in assay [6], in [7] and in assay [8] was inactive. Further, the result in assay [9] and in assay [10] was inactive. In addition, the AC50 is 0.989 µM (active) in assay [3] and 8.51 µM (active) in assay [5].

Regarding `CC1(C)CCC(=Cc2ccc(Cl)cc2)C1(O)Cn1cncn1` (stereo not given), the outcome in assay [1], in [2], in assay [3], in [4], in [5] and in assay [6] was inactive. Further, the result in assay [7], in [8], in assay [9] and in [10] was inactive.

Turning to `COP(=S)(OC)SCn1nnc2ccccc2c1=O`, the result in assay [1], in assay [2], in assay [3], in assay [4], in assay [5] and in assay [6] was inactive. In addition, the outcome in assay [7], in assay [8], in [9] and in [10] was inactive.

Turning to `Clc1nc(Cl)nc(Nc2ccccc2Cl)n1`, the result in assay [1], in assay [2], in [3], in [4], in [5] and in [6] was inactive. In addition, the result in [7], in assay [8], in assay [9] and in assay [10] was inactive.

For `CC(C)C1(C)N=C(c2ncccc2C(=O)O)NC1=O` (stereo not given), the result in assay [1], in assay [2], in assay [3], in [4], in [5] and in assay [6] was inactive. Also, the outcome in assay [7], in [8], in assay [9] and in assay [10] was inactive.

With `CCOc1nc(C(Cl)(Cl)Cl)ns1`, the result in assay [1], in [2], in assay [3], in assay [4], in assay [5] and in assay [6] was inactive. In addition, the result in assay [7], in assay [8], in assay [9] and in assay [10] was inactive.

Regarding `CN=C=S`, the result in [1], in [2], in assay [3], in assay [4], in assay [5] and in assay [6] was inactive. For the same molecule, the outcome in assay [7], in assay [8], in assay [9] and in assay [10] was inactive.

On to `COC(=O)c1c(C(F)F)nc(C(F)(F)F)c(C2=NCCS2)c1CC(C)C`, for which the outcome in assay [1], in assay [2], in assay [3], in assay [4], in assay [5] and in [6] was inactive. The result in [7], in assay [8] and in assay [9] was inactive. For the same molecule, the AC50 in [10] was 18 µM (active).

Consider `CCNP(=S)(OC)O/C(C)=C/C(=O)OC(C)C` (stereo not given), for which the result in [1], in assay [2], in assay [3], in assay [4], in [5] and in assay [6] was inactive. Moreover, the result in assay [7], in assay [8], in [9] and in assay [10] was inactive.
